Data on 20 compounds can be found in PubChem BioAssay AID504408 (Broad Institute, 2011).

Molecules are shown by their SMILES. Among all 300,000 compounds or so, about 5,200 (1.7%) were called active. This excerpt belongs to a sample that is enriched for actives. Values without a mark were called inactive.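 Rule for the calls: active = mean replicate activation of at least 50% with a set share of replicates each reaching 50%; inconclusive = only one of those two conditions met; inactive = mean below 50% and too few replicates reaching it.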

The test can be described thus: HSF-1 response element luciferase induction – NIH3T3-HGL cells, MG132 stress, luminescence, single point, primary screen (AID 504408).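 Note: 0% = median of the neutral control wells and 100% = twice that signal.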 Conditions: NIH3T3-HGL HSF-1 luciferase reporter, MG132, 8 h; at 9 µM; hits give high values. (Reporter assays use an easily measured gene product as a stand-in for the process of interest.)
In the case of `O=C1NC(=O)N(CCc2ccc(F)cc2)C(=O)/C1=C/C=C/c1ccccc1`, the activation is 196% (active).
As to `COC(=O)N1C(c2ccccc2)C1c1ccccc1` (stereo not given), the activation was 50.1% (active).
The figure for `CCOC(=O)C1SC2(C(F)(F)C(F)F)CC1(O)c1c(c(OC)c3occc3c1OC)O2` (stereo not given) is -4.08%.
For the compound `O=C(O)COc1ccccc1/C=C1\C(=O)NC(=O)N(CCC2=CCCCC2)C1=O`, the activation is 10%.
`O=C(CCN1CCCCC1)NCC(=O)Nc1ccc(Br)cc1C(=O)c1ccccc1`: the activation was -6.9%.
Consider `COc1ccc(-n2c(-c3ccccc3)nc3ccccc3c2=O)cc1`, for which the activation was -4.8%.
The result for `O=C(COC(=O)c1ccccc1)Nc1ccc(Cl)cc1C(=O)c1ccccc1` reads -9.79%.
For the compound `CCOc1ccc(CN(CCCl)CCCl)cc1C(=O)OC`, the activation was 68.2% (active).
Turning to `O=C(O)C1CSC(c2cccnc2)N1` (stereo not given), the activation is 3.54%.
The figure for `CNC(=O)O/N=C(\N)Cc1csc2ccc(Cl)cc12` is 27.8%; for `COc1ccc(C2NCc3ccc4c(c3-n3cccc32)OCO4)cc1OC` (stereo not given) it is 4.67%; for `CCCOC(=O)C1C2c3ccccc3C(c3ccccc32)C1C(=O)O` (stereo not given) it is -7.72%.
In the case of `O=C1NC(=O)N(Cc2ccco2)C(=O)/C1=C\c1ccc(-c2ccc(F)cc2)o1`, the activation was 14.8%.
For `C=CCn1c(O)c(/C=N/N2CCOCC2)c(=O)[nH]c1=S`, the activation was 35%.
The result for `O=C(NC(=S)N1C[C@H]2C[C@H](C1)c1cccc(=O)n1C2)c1ccc(F)cc1` reads -0.361%; that for `CC12CCC3C(CCC4CC(=O)CCC43C)C1CC(=NO)C2=O` (stereo not given), -22.3%; that for `CN(C)CC1Oc2ccccc2OC1(O)c1ccccc1` (stereo not given), 89.4% (active).
Turning to `O=C(CSC1c2ccccc2-c2ccccc21)N/N=C/c1ccccc1`, the activation was -4.94%.
The figure for `CC[C@H]1CC2CN3CCc4c([nH]c5ccccc45)C(C(=O)OC)(C2)C13` (stereo not given in full) is 3.35%; for `COC(=O)C(c1ccccc1)N1CCCCCC1` (stereo not given) it is 1.63%.
